Five compounds from PubChem BioAssay AID729 (The Scripps Research Institute Molecular Screening Center, 2007) can be followed below.

Screen size: about 97,000 compounds; about 450 (0.46%) were called active. No stated cut-off is given here; in the data, active means activation above about 16%; inactive means the rest. Shown is part of a subset that was picked to be rich in actives.

The assay deals with Sphingosine 1-phosphate receptor 2 (Homo sapiens) (UniProt O95136). Put plainly: S1P2 receptor agonists, primary screen, cell-based (AID 729).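 Further: 0% = vehicle low control and 100% = maximal reference agonist.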 The following applies: S1P2-expressing cell line, agonist reporter read-out; at 4.5 µM; stronger effect = higher value.
Sequence of Sphingosine 1-phosphate receptor 2 (Homo sapiens) (O95136 whole entry, looked up): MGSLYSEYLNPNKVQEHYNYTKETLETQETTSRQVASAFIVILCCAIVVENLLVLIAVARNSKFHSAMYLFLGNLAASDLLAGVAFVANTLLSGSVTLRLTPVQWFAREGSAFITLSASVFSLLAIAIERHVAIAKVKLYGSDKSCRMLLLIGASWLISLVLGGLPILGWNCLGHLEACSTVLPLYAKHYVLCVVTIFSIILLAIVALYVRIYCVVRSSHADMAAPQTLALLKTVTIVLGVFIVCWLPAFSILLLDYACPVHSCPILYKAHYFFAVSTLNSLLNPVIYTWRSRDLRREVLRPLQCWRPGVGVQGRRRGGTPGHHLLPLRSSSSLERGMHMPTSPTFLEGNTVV
As to `COc1cc(Cn2c(N)c(C(=O)NCc3ccco3)c3nc4ccccc4nc32)cc(OC)c1OC`, the activation is 28.7% (active). The figure for `O=c1c2ccccc2nc(-c2ccc(Cl)cc2Cl)n1-c1ccncc1` is -3.53% (inactive); for `CCOC(=O)c1c(N)n(Cc2ccccc2)c2nc3ccccc3nc12` it is 1.34% (inactive); for `OC(Cn1c2ccccc2c2ccccc21)C[n+]1ccccc1` (stereo not given) it is -10.8% (inactive). For `CCOC(=O)c1c(N)n(CCN2CCOCC2)c2nc3ccccc3nc12`, the activation was -0.82% (inactive).
